According to PubChem BioAssay AID1159580 (chemical genetic matrix, 2015):
Values joined by “and” are separate entries in the source; they are usually repeats but may differ in a detail not shown here. Equal values may be shown once. The campaign covered roughly 5,500 compounds. About 2,000 (36%) were called active. Another 18% or so got no clear call; they are omitted. No stated cut-off is given here; in the data, active means normalized growth mostly below about 0.91 (no sharp cut-off); inconclusive means no clear call, values can overlap the other calls; inactive means mostly above about 0.92. The list shows a part of the results.

Test: chemical genetic growth profiling, strain panel (AID 1159580);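 further: tested at 20 µM; growth read once vehicle control cultures reached saturation at 30 °C; 1 = growth at the plate median or of vehicle wells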
Settings: S. cerevisiae deletion strains, growth OD

In the case of CCC(=O)O[C@H]1CCC2C3CCC4=CC(=O)CC[C@]4(C)C3CC[C@@]21C (some centres not stated), the normalized growth (locus YAL013W, strain DEP1, stronger effect = lower value) is reported as 0.792 (active), the normalized growth (locus YAL021C, strain ccr4, stronger effect = lower value) is reported as 0.979 (inactive) and the normalized growth (locus YAL026C, strain drs2, stronger effect = lower value) is reported as 0.959 (inactive). For the same molecule, the normalized growth (locus YAL030W, strain snc1, stronger effect = lower value) was 0.924 (active), the normalized growth (locus YBL061C, strain skt5, stronger effect = lower value) was 0.866 (active) and the normalized growth (locus YBR009C, strain hhf1, stronger effect = lower value) was 0.883 (active). For the same molecule, the normalized growth (locus YBR021W, strain FUR4, stronger effect = lower value) was 0.782 (active), the normalized growth (locus YBR023C, strain chs3, stronger effect = lower value) was 0.868 (active) and the normalized growth (locus YBR171W, strain sec66, stronger effect = lower value) was 0.925 (inactive). The normalized growth (locus YBR229C, strain ROT2, stronger effect = lower value) was 0.969 (inactive), the normalized growth (locus YBR231C, strain swc5, stronger effect = lower value) was 0.952 (inactive) and the normalized growth (locus YBR279W, strain paf1, stronger effect = lower value) was 0.959 (inactive). The normalized growth (locus YCL011C, strain gbp2, stronger effect = lower value) was 0.843 (active), the normalized growth (locus YCL016C, strain dcc1, stronger effect = lower value) was 0.905 (active) and the normalized growth (locus YCL029C, strain bik1, stronger effect = lower value) was 0.857 (active). The normalized growth (locus YCL069W, strain vba3, stronger effect = lower value) was 0.962 (inactive), the normalized growth (locus YCR088W, strain abp1, stronger effect = lower value) was 0.957 (inactive) and the normalized growth (locus YDL005C, strain med2, stronger effect = lower value) was 0.949 (inactive). The normalized growth (locus YDL035C, strain GPR1, stronger effect = lower value) was 0.892 (inactive), the normalized growth (locus YDL040C, strain nat1, stronger effect = lower value) was 0.946 (inactive) and the normalized growth (locus YDL074C, strain BRE1, stronger effect = lower value) was 0.76 (active). The normalized growth (locus YDL101C, strain DUN1, stronger effect = lower value) was 0.95 (inactive), the normalized growth (locus YDL185W, strain tfp1, stronger effect = lower value) was 1 (inactive) and the normalized growth (locus YDL192W, strain arf1, stronger effect = lower value) was 0.985 (inactive). For the same molecule, the normalized growth (locus YDR001C, strain nth1, stronger effect = lower value) was 0.962 (inactive), the normalized growth (locus YDR069C, strain doa4, stronger effect = lower value) was 0.924 (inactive) and the normalized growth (locus YDR101C, strain arx1, stronger effect = lower value) was 0.957 (inactive). The normalized growth (locus YDR137W, strain rgp1, stronger effect = lower value) was 0.689 (active), the normalized growth (locus YDR159W, strain sac3, stronger effect = lower value) was 0.796 (active) and the normalized growth (locus YDR162C, strain NBP2, stronger effect = lower value) was 0.808 (active). For the same molecule, the normalized growth (locus YDR195W, strain ref2) was 0.993 (inactive), the normalized growth (locus YDR297W, strain sur2, stronger effect = lower value) was 0.968 (inactive) and the normalized growth (locus YDR318W, strain mcm21, stronger effect = lower value) was 0.901 (active). For the same molecule, the normalized growth (locus YDR334W, strain swr1, stronger effect = lower value) was 0.952 (inactive), the normalized growth (locus YDR335W, strain msn5, stronger effect = lower value) was 0.934 (inactive) and the normalized growth (locus YDR388W, stronger effect = lower value) was 0.981 (inactive). For the same molecule, the normalized growth (locus YDR392W, strain spt3, stronger effect = lower value) was 0.213 (active), the normalized growth (locus YDR502C, strain sam2, stronger effect = lower value) was 0.919 (active) and the normalized growth (locus YEL003W, strain gim4, stronger effect = lower value) was 0.943 (inactive). For the same molecule, the normalized growth (locus YEL037C, strain rad23, stronger effect = lower value) was 0.96 (inactive), the normalized growth (locus YEL061C, strain CIN8 (second series), stronger effect = lower value) was 0.968 (inactive) and the normalized growth (locus YEL061C, strain CIN8, stronger effect = lower value) was 0.933 (inactive). For the same molecule, the normalized growth (locus YER015W, strain faa2, stronger effect = lower value) was 0.954 (inactive), the normalized growth (locus YER016W, strain bim1, stronger effect = lower value) was 0.879 (active) and the normalized growth (locus YER110C, stronger effect = lower value) was 0.998 (inactive). The normalized growth (locus YER111C, strain swi4, stronger effect = lower value) was 0.928 (inactive), the normalized growth (locus YER155C, strain BEM2 (second series), stronger effect = lower value) was 0.777 (active) and the normalized growth (locus YER155C, strain BEM2, stronger effect = lower value) was 0.873 (active). For the same molecule, the normalized growth (locus YER167W, strain BCK2, stronger effect = lower value) was 0.909 (inactive), the normalized growth (locus YFR010W, strain ubp6, stronger effect = lower value) was 0.992 (inactive) and the normalized growth (locus YGL078C, strain dbp3, stronger effect = lower value) was 0.984 (inactive). For the same molecule, the normalized growth (locus YGL086W, strain mad1, stronger effect = lower value) was 0.873 (active), the normalized growth (locus YGL167C, strain pmr1, stronger effect = lower value) was 0.928 (inactive) and the normalized growth (locus YGL173C, strain kem1, stronger effect = lower value) was 0.887 (active). For the same molecule, the normalized growth (locus YGL227W, strain vid30, stronger effect = lower value) was 0.949 (inactive), the normalized growth (locus YGL240W, strain doc1, stronger effect = lower value) was 0.928 (inactive) and the normalized growth (locus YGL248W, strain PDE1, stronger effect = lower value) was 0.916 (inactive). For the same molecule, the normalized growth (locus YGL253W, strain hxk2, stronger effect = lower value) was 0.872 (active), the normalized growth (locus YGR135W, strain pre9, stronger effect = lower value) was 0.969 (inactive) and the normalized growth (locus YGR229C, strain SMI1, stronger effect = lower value) was 0.821 (inactive). For the same molecule, the normalized growth (locus YGR252W, strain gcn5, stronger effect = lower value) was 0.872 (inactive), the normalized growth (locus YHR013C, strain ard1, stronger effect = lower value) was 1.02 (inactive) and the normalized growth (locus YHR027C, strain rpn1, stronger effect = lower value) was 0.967 (inactive). For the same molecule, the normalized growth (locus YHR030C, strain SLT2, stronger effect = lower value) was 0.889 (active) and 0.906 (inactive), the normalized growth (locus YHR079C, strain IRE1 (second series), stronger effect = lower value) was 0.981 (inactive) and the normalized growth (locus YHR079C, strain IRE1, stronger effect = lower value) was 0.896 (inactive). For the same molecule, the normalized growth (locus YHR094C, strain hxt1, stronger effect = lower value) was 0.982 (inactive), the normalized growth (locus YHR129C, strain ARP1, stronger effect = lower value) was 0.943 (inactive) and the normalized growth (locus YHR142W, strain chs7, stronger effect = lower value) was 0.737 (active). The normalized growth (locus YHR200W, strain rpn10, stronger effect = lower value) was 0.943 (inactive), the normalized growth (locus YIL066C, strain RNR3, stronger effect = lower value) was 0.878 (inactive) and the normalized growth (locus YIL073C, strain SPO22, stronger effect = lower value) was 0.807 (inactive). The normalized growth (locus YIL125W, strain kgd1, stronger effect = lower value) was 0.975 (inactive), the normalized growth (locus YIR030C, strain dcg1, stronger effect = lower value) was 0.991 (inactive) and the normalized growth (locus YJL092W, strain hpr5, stronger effect = lower value) was 0.929 (inactive). For the same molecule, the normalized growth (locus YJL095W, strain BCK1 (second series), stronger effect = lower value) was 0.77 (active), the normalized growth (locus YJL095W, strain BCK1, stronger effect = lower value) was 0.724 (active) and 0.95 (inactive) and the normalized growth (locus YJL115W, strain asf1, stronger effect = lower value) was 0.945 (inactive). The normalized growth (locus YJL129C, strain trk1, stronger effect = lower value) was 0.781 (active), the normalized growth (locus YJL134W, strain LCB3, stronger effect = lower value) was 0.978 (inactive) and the normalized growth (locus YJL154C, strain vps35, stronger effect = lower value) was 0.943 (inactive). The normalized growth (locus YJL164C, strain tpk1, stronger effect = lower value) was 0.893 (active), the normalized growth (locus YJL166W, strain qcr8, stronger effect = lower value) was 0.865 (active) and the normalized growth (locus YJL168C, strain set2, stronger effect = lower value) was 0.983 (inactive). The normalized growth (locus YJL187C, strain SWE1 (second series), stronger effect = lower value) was 0.951 (inactive), the normalized growth (locus YJL187C, strain SWE1, stronger effect = lower value) was 0.907 (active) and the normalized growth (locus YJR043C, strain POL32, stronger effect = lower value) was 0.928 (inactive).
